The values below come from PubChem BioAssay (NCI).

About 83,000 compounds went through this panel and 20% of them were active in at least one assay; those are over-represented in the sample as a whole.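 Step 1: grow cells in 96-well plates. Step 2: add test compound at a single concentration. Step 3: incubate 48 h. Step 4: record percent growth.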 A number with no mark means an inactive call. Active and inactive are the calls of the source. How the source made its calls: active means growth percent below 10; inactive means the rest.

Some test systems named below: HCT-15 colon; HT29 colon; SNB-75 CNS; SNB-19 CNS; U251 CNS; PC-3 prostate; SK-MEL-5 melanoma; UACC-62 melanoma; LOX IMVI melanoma; SK-MEL-28 melanoma; SK-MEL-2 melanoma; EKVX NSCLC; UO-31 renal; TK-10 renal; ACHN renal; CAKI-1 renal; A498 renal; CCRF-CEM leukemia; MOLT-4 leukemia; SN12C renal.
Experiment in all cases: NCI-60 one-dose screen, 48 h (100 = growth as untreated, 0 = no growth, -100 = all killed)
Conditions in all cases: 10 µM unless noted

Turning to `N#C/C(=C\c1cccc2c1OCO2)C(=O)Nc1sc2c(c1C#N)CCCC2`, the growth in the experiment with HCT-15 colon is 102%; with HT29 colon, 124%; in the experiment on SNB-75 CNS, 102%; with SNB-19 CNS, 95.4%; in the experiment on U251 CNS, 96.9%; with PC-3 prostate, 109%. In addition, the growth with SK-MEL-5 melanoma is 101%; in the experiment with UACC-62 melanoma, 90.8%; in the experiment on LOX IMVI melanoma it was 104%; with SK-MEL-28 melanoma, 102%; in the experiment on SK-MEL-2 melanoma it was 106%; in the experiment with EKVX NSCLC, 87.8%. Besides, the growth with UO-31 renal was 82.6%; in the experiment with TK-10 renal, 120%; in the experiment with ACHN renal it was 109%; with CAKI-1 renal it was 86.1%; with A498 renal it was 98.6%; in the experiment with CCRF-CEM leukemia, 108%. In addition, in the experiment on MOLT-4 leukemia, the growth was 102%.

Regarding `COc1cc(/C=N\NC(=O)c2ccc3nc(-c4ccc(Br)cc4)[nH]c3c2)cc(OC)c1OC`, the growth is 79.4% in the experiment on HCT-15 colon; 25.3% in the experiment on HT29 colon; 57.1% in the experiment on SNB-75 CNS; 59.3% with SNB-19 CNS; 45.1% in the experiment with U251 CNS; 46.2% in the experiment on PC-3 prostate. For the same compound, the growth with SK-MEL-5 melanoma was 27.5%; with UACC-62 melanoma it was 28.1%; in the experiment on LOX IMVI melanoma it was 35.2%; with SK-MEL-28 melanoma it was 30.2%; with SK-MEL-2 melanoma, 60.2%; in the experiment with SN12C renal it was 63.4%. Also, the growth was 72.3% with UO-31 renal; 58.9% in the experiment on TK-10 renal; 60.9% with ACHN renal; 33.2% in the experiment with CAKI-1 renal; 20.8% with A498 renal; 25.8% with CCRF-CEM leukemia. The growth in the experiment with MOLT-4 leukemia was 31.6%.

As for `C/C(=C(\c1ccc(O)cc1)c1ccc(OCCN2CCCCCC2)cc1)c1ccc(Cl)cc1`, the growth in the experiment on HCT-15 colon is -88.7% (active); in the experiment with HT29 colon, -72.8% (active); in the experiment with SNB-75 CNS it was -77.9% (active); with SNB-19 CNS, -20.6% (active); with U251 CNS, -81.1% (active); in the experiment with PC-3 prostate, -69.9% (active). Besides, the growth in the experiment on SK-MEL-5 melanoma was -96% (active); in the experiment on UACC-62 melanoma it was -85.1% (active); in the experiment with LOX IMVI melanoma, -95.4% (active); in the experiment on SK-MEL-28 melanoma it was -84.1% (active); in the experiment with SK-MEL-2 melanoma, -92.3% (active); in the experiment on EKVX NSCLC it was -81.2% (active). Besides, the growth in the experiment on UO-31 renal is -93.3% (active); with TK-10 renal, -95.2% (active); with ACHN renal, -88.2% (active); in the experiment on CAKI-1 renal it was -97.3% (active); in the experiment on A498 renal, -91% (active); with MOLT-4 leukemia it was -21.6% (active).

Consider `CN1CCN(CCNc2nc(-c3cccc(NS(=O)(=O)c4cccc5c(N(C)C)cccc45)c3)cs2)CC1`, for which the growth in the experiment with HCT-15 colon is 18.5%; with HT29 colon it was 71.6%; in the experiment on SNB-75 CNS, 73.8%; in the experiment with SNB-19 CNS, 75.5%; in the experiment on U251 CNS it was 65.9%; in the experiment with PC-3 prostate, 65.5%. In addition, the growth is 12.2% in the experiment on SK-MEL-5 melanoma; 65.7% in the experiment with UACC-62 melanoma; 38.1% in the experiment with LOX IMVI melanoma; 40.2% in the experiment with SK-MEL-28 melanoma; 103% in the experiment on SK-MEL-2 melanoma; 58.9% in the experiment with SN12C renal. Besides, the growth in the experiment with UO-31 renal was 56.8%; in the experiment with TK-10 renal, 90.7%; in the experiment on ACHN renal, 72.5%; with CAKI-1 renal it was 58.6%; in the experiment on A498 renal, 67.5%; in the experiment with CCRF-CEM leukemia it was 60.1%. The growth with MOLT-4 leukemia is 44.6%.

Turning to `Cc1nc(N)sc1-c1csc(Nc2ccc(C(F)(F)F)cc2)n1`, the growth is 7.03% (active) in the experiment on HCT-15 colon; -27.6% (active) with HT29 colon; 56.5% with SNB-75 CNS; 47.3% in the experiment on SNB-19 CNS; 53.3% in the experiment with U251 CNS; 36.5% with PC-3 prostate. Moreover, the growth in the experiment on SK-MEL-5 melanoma was -43% (active); in the experiment with UACC-62 melanoma, 22.2%; in the experiment on LOX IMVI melanoma, 6.07% (active); in the experiment on SK-MEL-28 melanoma, 42.1%; in the experiment with SK-MEL-2 melanoma, 8.77% (active); in the experiment on SN12C renal it was 29.2%. The growth with UO-31 renal is 21.1%; in the experiment on TK-10 renal, 35%; in the experiment on ACHN renal, 13%; in the experiment with CAKI-1 renal, 33.9%; with A498 renal, 82.4%; with CCRF-CEM leukemia, 21.3%. Also, the growth in the experiment on MOLT-4 leukemia is 18.3%.

For the compound `CC1=C(C)C(=O)C(Nc2cccc(C(=O)OC(C)(C)C)c2)=CC1=O`, the growth in the experiment with HCT-15 colon was 60.4%; with HT29 colon it was 104%; in the experiment with SNB-75 CNS it was 71%; in the experiment with SNB-19 CNS it was 78.2%; in the experiment with U251 CNS, 64.3%; in the experiment with PC-3 prostate, 76.7%. Moreover, the growth with SK-MEL-5 melanoma was 31.3%; in the experiment with UACC-62 melanoma it was 65.6%; in the experiment with LOX IMVI melanoma, 47.3%; with SK-MEL-28 melanoma it was 96.5%; in the experiment with SK-MEL-2 melanoma, 82.4%; with EKVX NSCLC it was 81.2%. Besides, the growth in the experiment on UO-31 renal is 66.4%; in the experiment with TK-10 renal it was 125%; in the experiment on ACHN renal, 86.4%; in the experiment on CAKI-1 renal, 71.5%; in the experiment on A498 renal it was 66.9%; in the experiment with MOLT-4 leukemia, 65%.

`Cc1[nH]c(C(=O)Nc2ccccc2OCc2cccc(C(=O)NCCN)c2)cc1Cl`: the growth was 106% in the experiment on HCT-15 colon; 69.4% in the experiment with HT29 colon; 74.4% in the experiment on SNB-75 CNS; 85.8% in the experiment with SNB-19 CNS; 53.3% in the experiment on U251 CNS; 96.5% in the experiment on PC-3 prostate. Further, the growth in the experiment on SK-MEL-5 melanoma was 99.3%; in the experiment with UACC-62 melanoma, 68.4%; in the experiment on LOX IMVI melanoma, 35.6%; with SK-MEL-28 melanoma, 37.6%; with SK-MEL-2 melanoma, 92.8%; in the experiment on UO-31 renal, 92.2%. Moreover, the growth was 98.9% in the experiment on TK-10 renal; 95.1% in the experiment with ACHN renal; 90.2% in the experiment with CAKI-1 renal; 68.3% in the experiment with A498 renal; 27.4% in the experiment on CCRF-CEM leukemia; 68.6% in the experiment with MOLT-4 leukemia.

As for `CN(C)S(=O)(=O)c1ccc(-c2nc(C(Cl)Cl)nc3cc(-c4ccccc4)nn23)cc1`, the growth in the experiment with HCT-15 colon is 47.7%; in the experiment with HT29 colon it was 45.6%; in the experiment with SNB-75 CNS it was 84.7%; with SNB-19 CNS it was 85.2%; in the experiment on U251 CNS, 66.2%; with PC-3 prostate, 87.7%. Moreover, the growth is 92% with SK-MEL-5 melanoma; 11.7% with UACC-62 melanoma; 44.5% in the experiment with LOX IMVI melanoma; -4.08% (active) in the experiment with SK-MEL-28 melanoma; 112% with SK-MEL-2 melanoma; 81.1% in the experiment with SN12C renal. Besides, the growth in the experiment with UO-31 renal was 88.8%; with TK-10 renal it was 101%; in the experiment with ACHN renal, 43.4%; in the experiment with CAKI-1 renal, 73.1%; with A498 renal, 106%; in the experiment with CCRF-CEM leukemia, 77.3%. The growth in the experiment on MOLT-4 leukemia is 63.4%.
